Results as given in PMC4552634, “A New Set of Chemical Starting Points with Plasmodium falciparum Transmission-Blocking Potential for Antimalarial Drug Discovery” (PLoS ONE, 2015).
Among all 13,000 compounds or so, about 3,200 (25%) showed an effect of 50% or more. The list shows a part of the results.

tested on: P. falciparum stage V gametocytes; set-up: BacTiter-Glo ATP luminescence viability of purified stage V gametocytes in 384-well plates, per cent inhibition versus DMSO; conditions: 48 h, 5 µM; inhibitor

Compound	% Inhibition [%]
CCc1ccc(NC(=O)c2ccc(CN3CCCN(Cc4cccc(Cl)c4)CC3)cc2)cc1 [TCMDC-136438]	-4.503
NC1CCN(Cc2cccc(-c3ccc(-c4nc5ccccc5[nH]4)s3)c2)C1.O=C(O)C(F)(F)F (centres unmarked) [TCMDC-133869]	26.1
COc1ccc(C(=O)Nc2ccc3nc(N4CCCCC4)cc(C)c3c2)cc1[N+](=O)[O-] [TCMDC-125448]	-8.807
O=C(Nc1ccc2c(c1)CCC2)N[C@H]1CCN(CCCCCNC(=O)C2CC2c2ccc(Cl)c(Cl)c2)C1 (some centres unmarked) [TCMDC-136264]	5.581
CCC(C)OC(=O)C1=C(C)NC2=C(C(=O)CC(c3ccc(OC)c(OC)c3)C2)C1c1ccc(C)o1 (centres unmarked) [TCMDC-123735]	31.33
Cc1[nH]cnc1Cc1ccc2c(c1O)c1ccccc1n2C [TCMDC-131955]	-82.46
CC(CCCC(=O)Nc1ccc(CC(C)NCCc2cccc(Cl)c2)cc1)NCCc1cccc(Cl)c1 (centres unmarked) [TCMDC-139798]	110.2
CN1CCC(NCc2ccc(-c3ccc(S(=O)(=O)NCc4ccccc4)c(F)c3)cc2)CC1 [TCMDC-132235]	73.08
COc1cc(C(=O)Nc2ccc3nc(N4CCN(C)CC4)cc(C)c3c2)cc(OC)c1OC [TCMDC-123591]	10.02
Cc1ccc2c(=O)cc(CCc3cccc(F)c3F)n(CC(=O)N(Cc3ccc(-c4ccc(C(F)(F)F)cc4)cc3)C3CCN(C(C)C)CC3)c2n1 [TCMDC-141318]	122.6
COc1ccccc1CN1CCC(NC(=O)c2ccc(-c3cccc(Cl)c3)s2)CC1 [TCMDC-134356]	-14.44
COc1ccccc1C(C)NCC(=O)Nc1cccc(C(=O)Nc2cccc(C(F)(F)F)c2)c1 (centres unmarked) [TCMDC-124871]	31.1
COc1ccc(C(=O)CCC(=O)N(Cc2ccc(-c3ccc(CNCCc4ccc(S(C)(=O)=O)cc4)cn3)cc2)Cc2ccc3c(c2)OCO3)cc1F [TCMDC-141514]	67.48
CC(C)(C)c1ccc(CN2CCC(NC(=O)c3cc(-c4cccc(C(F)(F)F)c4)cs3)C2)cc1 (stereo not drawn) [TCMDC-134475]	53.3
CCCC(C)Nc1nc(C)cc(N[C@@H](Cc2ccccc2)C(=O)Nc2ccc(OC)cc2)n1 (some centres unmarked) [TCMDC-134881]	-19.42
N#Cc1cccc(NC(=O)Nc2ccc3c(c2)CN(Cc2c[nH]c4ncccc24)C3)c1 [TCMDC-141757]	5.913
CCCCN1C(=O)C(c2ccccc2)(c2ccccc2)N=C1N [TCMDC-142007]	12.88
Cc1ccc(C(=O)N2CCc3cc4nccc(N5CCN6CCC[C@H]6C5)c4cc32)cc1 [TCMDC-140036]	-10.33
Nc1nc(N)c2c(ccc3c2ccn3Cc2ccc3c(c2)OCO3)n1 [TCMDC-137808]	102.2
CCCN(CCCCCCN(CCC)CCc1ccc(O)c(O)c1)CCc1ccc(O)cc1 [TCMDC-131259]	-3.325
CC1(C)N=C(N)N=C(N)N1OCc1cccc(C#N)c1 [TCMDC-124037]	-12.77
CC(C)CC(=O)Nc1cc(=O)[nH]c2nc(-c3ccccc3)nn12 [TCMDC-125475]	3.79

Compound	% Inhibition [%]
O=c1cc(NCCCNCc2cc(Br)ccc2F)[nH]c2ccccc12 [TCMDC-139424]	-33.84
Cc1nnsc1C(=O)Nc1cccc(-c2cccc(-c3nc4ccc(C(F)(F)F)cc4[nH]3)c2)c1 [TCMDC-137084]	-5.727
O=C(/C=C/c1ccc(Cl)c(Cl)c1)NCCCCCN1CCC(NC(=S)Nc2cccc(Cl)c2)CC1 [TCMDC-135899]	-1.091
Cc1ccccc1C1CCN(C2CCC(NC(=O)/C=C/c3cc(F)ccc3F)CC2)CC1 (stereo not drawn) [TCMDC-133510]	-90.23
N=C(N)c1ccc(Oc2ccc(C(=N)N)cc2)cc1 [TCMDC-124287]	24.59
COc1ccccc1CNC(=O)CCn1c(=O)[nH]c2ccsc2c1=O [TCMDC-123587]	30.03
O=C(Nc1ccc(Cl)c(C(F)(F)F)c1)c1ccc(C(=O)Nc2ccc(Cl)c(C(F)(F)F)c2)cc1 [TCMDC-125581]	-42.79
Cc1cc(C(=O)OCC(N)=O)c(C)n1-c1ccc(F)cc1 [TCMDC-123812]	-34.47
O=C(NC1CC1)c1cnc(N2CCC(Oc3ccc(Cl)cc3)CC2)c(Cl)c1 [TCMDC-134040]	28.34
CCN1CCCC(Nc2ccnc3cc4ccccc4cc23)C1 (stereo not drawn) [TCMDC-123499]	94.14
O=C(Nc1ccc(N2CCCCC2)c(Cl)c1)c1ccc(Br)o1 [TCMDC-124350]	9.025
Cc1c(C)n(C2CCCC2)c2ncnc(OC3CCN(CC(=O)NCC4CC4)CC3)c12 [TCMDC-134421]	19.09
NC1=NC2(CCCCC2)N(OCCCOc2cccc3ccccc23)C(N)=N1 [TCMDC-131649]	49.63
COc1ccc(C(=O)Nc2ccc(Cl)cc2C(=O)Nc2ccncc2)cc1 [TCMDC-123739]	84.9
COc1ccc(NC(=O)c2ccc3cc4ccccc4cc3c2)cc1N1CCN(C)CC1 [TCMDC-138983]	82.38
COc1cccc(CCc2nc3c(N4CCC(Cc5ccccc5)CC4)cccc3n2CC2CNCCO2)c1 (centres unmarked) [TCMDC-133535]	83.91
CC(C)CNC(=O)c1ccnc(-c2ccc(CNCCCc3ccccc3)cc2)c1 [TCMDC-134252]	-3.007
O=C(COc1ccccc1)Nn1cnc2ccccc21 [TCMDC-124536]	15.87
CCCCCCN1CCN(Cc2cccc(NC(=O)c3cccc(OCC)c3)c2)CC1 [TCMDC-134614]	-30.42
Cc1cccc(C(=O)Nc2ccnc(N3CCC(N(C)Cc4cccc(O)c4)CC3)c2)c1 [TCMDC-134963]	14.15
FC(F)(F)c1ccc2nccc(NN=Cc3cccnc3)c2c1 [TCMDC-142021]	-27.85
Cc1[nH]c(C)c(-c2ccc(Cl)cc2Cl)c(=O)c1Br [TCMDC-137428]	6.285

Compound	% Inhibition [%]
Cl.Oc1ccc(Nc2nc(N3CCCC3)c3ccccc3n2)cc1 [TCMDC-123532]	79.67
CN(C)CCNC(=O)N1CCCN(c2ncnc3cc(-c4ccc(Cl)cc4)sc23)CC1 [TCMDC-134387]	97.42
Cc1cc(NC(=O)c2ccco2)ccc1OC1CCN(Cc2ccc(F)cc2)CC1 [TCMDC-133749]	42.56
COc1cc(C(=O)N2C(c3nccs3)C(C(=O)N(OC)C(C)c3ccccc3)CC2(CC(C)C)C(=O)OC(C)(C)C)ccc1C(C)(C)C (centres unmarked) [TCMDC-135187]	35.9
Cc1ccc(N2C(N)=NC(N)=NC2c2ccccc2)cc1 (centres unmarked) [TCMDC-123675]	47.57
COc1cc(C2NCC3(CCOCC3)c3cc4c(cc32)OCCO4)cc(OC)c1OC (centres unmarked) [TCMDC-125743]	-20.6
NC(=O)c1cc2nc(NC3CCC3)nc(Nc3cccc4[nH]ncc34)c2[nH]1 [TCMDC-137005]	21.61
COc1cc(Cc2cnc(N)nc2N)cc(OCCCCC2SC(=O)NC2=O)c1Br (centres unmarked) [TCMDC-137240]	11.21
O=C(NCCNc1noc(-c2sccc2Br)n1)c1ccc(Cl)cc1 [TCMDC-134182]	2.834
O=c1cc(NCCCNCc2cc3ccccc3s2)[nH]c2ccccc12 [TCMDC-140234]	-96.03
O=C(Nc1cccc(CN2CCCN(CC3CC3)CC2)c1)c1ccc(-c2ccccc2)cc1 [TCMDC-141846]	-26.45
COc1cccc(-c2cc(-c3ccc(NC(=O)c4ccccc4)cc3)c3c(N)ncnc3n2)c1 [TCMDC-134855]	-19.07
Cc1ccccc1C1CCN(c2ccc(NC(=O)c3ccc(Cl)nc3)cc2)CC1 [TCMDC-134586]	25.08
CC(C)(CNCc1ccc(C(F)(F)F)cc1)c1nc(-c2ccc(Cl)c(O)c2)c(-c2ccncc2)[nH]1 [TCMDC-140689]	22.22
NC1=NC(c2ccccc2)(c2ccccc2)C(=O)N1Cc1ccc(-c2cccnc2)cc1 [TCMDC-136999]	-17.43
O=c1ccc2ccc(F)c3c2n1CC3CN1CCC(NCc2cccc(-c3ccccc3F)c2)CC1 (centres unmarked) [TCMDC-134405]	-31.68
CC1Cc2ccccc2N1S(=O)(=O)c1cccc(C(=O)Nc2nc(-c3ccccn3)cs2)c1 (centres unmarked) [TCMDC-124559]	76.73
Cc1[nH]c(C)c(-c2ccc(-c3ccc(OC(F)(F)F)cc3)cc2)c(=O)c1Br [TCMDC-134726]	85.61
CS(=O)(=O)NCCCNCc1cccc(-c2ccc(-c3nc4ccccc4[nH]3)s2)c1.O=C(O)C(F)(F)F [TCMDC-133088]	4.156
CCC1CN2CCc3c([nH]c4ccc(OC)cc34)C2CC1CC1NCCc2cc(OC)c(OC)cc21 (stereo not drawn) [TCMDC-142010]	-39.55
CN1CCCC(CN2CCN(Cc3ccc(-c4cccc(-c5nc6ccccc6[nH]5)c4)cc3)CC2)C1 (centres unmarked) [TCMDC-133916]	44.74
